# Experimental data as given in publication PMC7862700, “An all-to-all approach to the identification of sequence-specific readers for epigenetic DNA modifications on cytosine”.
# Assays:
# Test in all cases: DAPPL (digital affinity profiling via proximity ligation, sequencing); 10 mM Tris-HCl pH 7.5, 50 mM NaCl, 1 mM DTT, 4% glycerol, room temperature, 30 min; GST-TFs on glutathione beads, 16-mer random dsDNA library, 0.1% formaldehyde crosslink after washing; high values mean tight binding
# FLI1 = target: T1, FLI1 (Homo sapiens, UniProt Q01543 1-452); settings: protein: recombinant; tags: N-terminal GST; dsDNA, one strand shown
# T1 sequence: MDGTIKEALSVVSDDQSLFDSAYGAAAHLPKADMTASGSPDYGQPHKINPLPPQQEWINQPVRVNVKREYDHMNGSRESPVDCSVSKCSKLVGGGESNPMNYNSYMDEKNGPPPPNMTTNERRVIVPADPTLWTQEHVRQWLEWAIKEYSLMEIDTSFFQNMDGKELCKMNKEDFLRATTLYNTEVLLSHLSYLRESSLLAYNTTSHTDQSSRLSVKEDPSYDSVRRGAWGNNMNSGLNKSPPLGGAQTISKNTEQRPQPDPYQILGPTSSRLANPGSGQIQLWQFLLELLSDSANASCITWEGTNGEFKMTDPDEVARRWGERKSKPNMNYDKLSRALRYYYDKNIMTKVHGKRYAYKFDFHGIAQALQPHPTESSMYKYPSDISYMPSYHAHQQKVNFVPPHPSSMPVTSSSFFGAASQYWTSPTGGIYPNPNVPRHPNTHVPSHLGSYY
# Outline: (§1)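 After expression in yeast as GST fusions, human transcription factors were bound to glutathione beads, DNA-barcoded and mixed with a tag-only sample. The pools were incubated with 200 nmole of a 16-mer random double-stranded DNA library in Tris/NaCl/DTT/glycerol buffer (30 min, room temperature), washed and crosslinked with 0.1% formaldehyde. Proximity ligation with BsaI/T4 ligase ran for 1 h at 37 °C, before PCR amplification and sequencing on an Illumina NextSeq500. Binding signal is a hexamer's read frequency for a factor divided by its frequency for the tag-only sample.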
# ELK1 = target: T2, ELK1 (Homo sapiens, UniProt P19419 1-428); settings: protein: recombinant; tags: N-terminal GST; dsDNA, one strand shown
# T2 sequence: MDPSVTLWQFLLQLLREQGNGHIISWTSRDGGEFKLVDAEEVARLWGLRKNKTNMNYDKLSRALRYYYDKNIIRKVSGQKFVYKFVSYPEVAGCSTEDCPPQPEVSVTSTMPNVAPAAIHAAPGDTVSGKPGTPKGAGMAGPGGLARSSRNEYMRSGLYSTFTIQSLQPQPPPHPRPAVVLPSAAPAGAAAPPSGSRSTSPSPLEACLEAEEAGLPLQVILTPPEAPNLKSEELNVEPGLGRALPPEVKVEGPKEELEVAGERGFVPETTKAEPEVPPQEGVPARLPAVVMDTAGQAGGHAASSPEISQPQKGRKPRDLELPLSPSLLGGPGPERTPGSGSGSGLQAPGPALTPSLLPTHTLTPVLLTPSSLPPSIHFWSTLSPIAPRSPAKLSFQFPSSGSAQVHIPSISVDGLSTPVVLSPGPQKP
# Outline: as §1
# GABPA = target: T3, GABPA (Homo sapiens, UniProt Q06546 1-454); settings: protein: recombinant; tags: N-terminal GST; dsDNA, one strand shown
# T3 sequence: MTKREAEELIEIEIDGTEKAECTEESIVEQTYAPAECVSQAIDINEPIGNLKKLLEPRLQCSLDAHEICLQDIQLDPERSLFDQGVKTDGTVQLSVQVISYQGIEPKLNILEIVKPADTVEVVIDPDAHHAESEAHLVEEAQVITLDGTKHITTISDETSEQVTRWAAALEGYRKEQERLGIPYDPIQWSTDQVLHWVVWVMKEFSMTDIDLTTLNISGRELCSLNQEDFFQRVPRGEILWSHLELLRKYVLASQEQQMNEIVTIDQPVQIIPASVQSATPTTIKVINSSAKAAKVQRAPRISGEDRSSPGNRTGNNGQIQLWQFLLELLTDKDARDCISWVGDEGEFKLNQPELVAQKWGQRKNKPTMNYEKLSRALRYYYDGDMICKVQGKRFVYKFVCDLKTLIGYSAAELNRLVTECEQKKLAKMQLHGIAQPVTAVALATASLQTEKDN
# Outline: as §1
# ERG = target: T4, ERG (Homo sapiens, UniProt P11308 1-479); settings: protein: recombinant; tags: N-terminal GST; dsDNA, one strand shown
# T4 sequence: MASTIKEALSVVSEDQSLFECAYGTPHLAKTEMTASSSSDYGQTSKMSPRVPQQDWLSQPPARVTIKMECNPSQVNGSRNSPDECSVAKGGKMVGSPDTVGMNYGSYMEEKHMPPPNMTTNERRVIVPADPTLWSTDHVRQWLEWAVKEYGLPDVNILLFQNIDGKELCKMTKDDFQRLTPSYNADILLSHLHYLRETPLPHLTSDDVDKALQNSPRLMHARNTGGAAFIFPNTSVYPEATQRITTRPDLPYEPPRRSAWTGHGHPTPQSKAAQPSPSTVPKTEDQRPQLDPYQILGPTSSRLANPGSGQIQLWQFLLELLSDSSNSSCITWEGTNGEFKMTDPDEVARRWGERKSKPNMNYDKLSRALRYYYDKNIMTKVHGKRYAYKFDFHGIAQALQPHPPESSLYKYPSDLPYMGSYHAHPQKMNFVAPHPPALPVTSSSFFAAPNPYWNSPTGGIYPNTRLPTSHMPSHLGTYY
# Outline: as §1
# ELF1 = ELF1 (Homo sapiens, UniProt P32519 1-619); settings: protein: recombinant; tags: N-terminal GST; dsDNA, one strand shown
# Chain of ELF1 (P32519 whole entry): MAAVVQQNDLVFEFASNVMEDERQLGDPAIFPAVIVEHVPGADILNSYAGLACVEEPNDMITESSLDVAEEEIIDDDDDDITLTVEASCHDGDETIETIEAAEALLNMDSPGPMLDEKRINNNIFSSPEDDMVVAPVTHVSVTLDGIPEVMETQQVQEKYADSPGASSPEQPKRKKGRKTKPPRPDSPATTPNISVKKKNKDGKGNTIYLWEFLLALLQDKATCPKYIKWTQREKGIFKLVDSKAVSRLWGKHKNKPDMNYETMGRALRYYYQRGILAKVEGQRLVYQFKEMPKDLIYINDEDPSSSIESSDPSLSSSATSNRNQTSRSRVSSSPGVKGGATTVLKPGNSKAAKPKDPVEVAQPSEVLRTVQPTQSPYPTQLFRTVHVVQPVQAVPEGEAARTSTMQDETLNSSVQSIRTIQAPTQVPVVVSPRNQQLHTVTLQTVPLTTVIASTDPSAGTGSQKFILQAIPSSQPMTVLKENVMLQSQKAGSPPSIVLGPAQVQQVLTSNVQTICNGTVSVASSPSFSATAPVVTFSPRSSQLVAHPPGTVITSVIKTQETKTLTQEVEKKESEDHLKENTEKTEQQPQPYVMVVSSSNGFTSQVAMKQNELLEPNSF
# Outline: as §1
# EHF = target: T5, EHF (Homo sapiens, UniProt Q9NZC4 1-300); settings: protein: recombinant; tags: N-terminal GST; dsDNA, one strand shown
# T5 sequence: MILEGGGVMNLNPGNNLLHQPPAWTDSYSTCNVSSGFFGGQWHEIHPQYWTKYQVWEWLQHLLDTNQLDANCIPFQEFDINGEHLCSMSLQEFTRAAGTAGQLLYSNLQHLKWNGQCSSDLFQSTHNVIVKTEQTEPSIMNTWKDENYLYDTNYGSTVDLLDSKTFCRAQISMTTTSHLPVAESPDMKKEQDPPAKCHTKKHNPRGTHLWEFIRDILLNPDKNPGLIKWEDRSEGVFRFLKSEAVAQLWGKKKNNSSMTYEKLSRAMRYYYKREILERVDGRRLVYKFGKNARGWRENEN
# Outline: as §1
# SPI1 = SPI1 (Homo sapiens, UniProt P17947 1-270); settings: protein: recombinant; tags: N-terminal GST; dsDNA, one strand shown
# Outline: as §1
# SPIB = SPIB (Homo sapiens, UniProt Q01892 1-262); settings: protein: recombinant; tags: N-terminal GST; dsDNA, one strand shown
# Chain of SPIB (Q01892 whole entry): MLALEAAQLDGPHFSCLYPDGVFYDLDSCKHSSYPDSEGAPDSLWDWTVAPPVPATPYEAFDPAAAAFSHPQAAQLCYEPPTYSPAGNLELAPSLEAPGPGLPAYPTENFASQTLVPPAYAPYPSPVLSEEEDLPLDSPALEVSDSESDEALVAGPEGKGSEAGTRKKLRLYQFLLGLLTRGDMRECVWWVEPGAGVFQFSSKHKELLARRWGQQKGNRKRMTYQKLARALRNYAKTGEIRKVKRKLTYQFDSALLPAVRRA
# Outline: as §1
# ELK3 = target: T6, ELK3 (Homo sapiens, UniProt P41970 1-407); settings: protein: recombinant; tags: N-terminal GST; dsDNA, one strand shown
# T6 sequence: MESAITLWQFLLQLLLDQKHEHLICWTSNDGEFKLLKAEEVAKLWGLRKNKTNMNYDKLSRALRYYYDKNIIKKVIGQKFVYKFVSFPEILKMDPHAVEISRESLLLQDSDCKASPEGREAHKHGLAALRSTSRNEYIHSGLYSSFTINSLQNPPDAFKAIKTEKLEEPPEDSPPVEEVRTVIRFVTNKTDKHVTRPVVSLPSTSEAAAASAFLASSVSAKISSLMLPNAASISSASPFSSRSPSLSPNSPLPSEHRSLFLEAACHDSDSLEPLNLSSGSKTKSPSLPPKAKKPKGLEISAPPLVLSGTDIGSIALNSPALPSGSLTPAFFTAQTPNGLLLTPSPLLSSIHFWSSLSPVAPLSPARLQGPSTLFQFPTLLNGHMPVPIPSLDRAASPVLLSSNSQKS
# Outline: as §1
# FEV = target: T7, FEV (Homo sapiens, UniProt Q99581 1-238); settings: protein: recombinant; tags: N-terminal GST; dsDNA, one strand shown
# T7 sequence: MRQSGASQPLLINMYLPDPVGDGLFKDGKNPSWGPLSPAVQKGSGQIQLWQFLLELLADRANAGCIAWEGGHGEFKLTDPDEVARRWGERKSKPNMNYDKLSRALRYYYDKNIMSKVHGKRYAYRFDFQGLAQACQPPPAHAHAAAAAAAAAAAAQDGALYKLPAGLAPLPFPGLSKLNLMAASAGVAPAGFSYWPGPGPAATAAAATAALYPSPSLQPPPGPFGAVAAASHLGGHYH
# Outline: as §1
# ETV5 = ETV5 (Homo sapiens, UniProt P41161 1-510); settings: protein: recombinant; tags: N-terminal GST; dsDNA, one strand shown
# Chain of ETV5 (P41161 whole entry): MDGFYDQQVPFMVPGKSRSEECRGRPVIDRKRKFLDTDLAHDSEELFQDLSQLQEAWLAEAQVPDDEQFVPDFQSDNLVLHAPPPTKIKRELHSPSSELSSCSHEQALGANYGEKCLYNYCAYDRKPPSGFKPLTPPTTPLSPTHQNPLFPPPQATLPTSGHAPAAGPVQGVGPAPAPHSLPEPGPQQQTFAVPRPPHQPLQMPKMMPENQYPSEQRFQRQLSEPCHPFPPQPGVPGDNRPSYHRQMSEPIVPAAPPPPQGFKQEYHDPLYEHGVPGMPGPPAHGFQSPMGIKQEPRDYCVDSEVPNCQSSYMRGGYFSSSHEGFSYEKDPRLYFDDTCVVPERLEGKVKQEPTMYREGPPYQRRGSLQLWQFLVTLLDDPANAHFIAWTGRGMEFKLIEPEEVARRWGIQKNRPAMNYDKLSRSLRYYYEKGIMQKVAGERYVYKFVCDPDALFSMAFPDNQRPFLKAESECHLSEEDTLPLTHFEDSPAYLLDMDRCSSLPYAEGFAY
# Outline: as §1
# HSF1 = HSF1 (Homo sapiens, UniProt Q00613 1-529); settings: protein: recombinant; tags: N-terminal GST; chain copies: 3; dsDNA, one strand shown
# Chain of HSF1 (Q00613 whole entry): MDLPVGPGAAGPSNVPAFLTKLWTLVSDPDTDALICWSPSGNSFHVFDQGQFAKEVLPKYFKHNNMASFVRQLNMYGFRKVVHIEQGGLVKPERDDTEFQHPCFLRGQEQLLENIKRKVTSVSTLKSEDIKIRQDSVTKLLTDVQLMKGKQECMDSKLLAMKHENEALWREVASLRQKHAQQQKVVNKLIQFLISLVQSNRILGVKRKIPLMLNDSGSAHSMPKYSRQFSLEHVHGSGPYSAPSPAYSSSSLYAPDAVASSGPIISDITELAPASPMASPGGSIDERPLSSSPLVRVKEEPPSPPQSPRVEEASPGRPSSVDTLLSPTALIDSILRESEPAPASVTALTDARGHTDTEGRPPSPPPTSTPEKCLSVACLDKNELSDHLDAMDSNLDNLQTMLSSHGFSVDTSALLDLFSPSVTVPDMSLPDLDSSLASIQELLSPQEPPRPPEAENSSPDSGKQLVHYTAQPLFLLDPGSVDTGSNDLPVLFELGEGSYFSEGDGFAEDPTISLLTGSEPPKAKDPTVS
# Outline: as §1
# SPIC = target: T8, SPIC (Homo sapiens, UniProt Q8N5J4 1-248); settings: protein: recombinant; tags: N-terminal GST; dsDNA, one strand shown
# T8 sequence: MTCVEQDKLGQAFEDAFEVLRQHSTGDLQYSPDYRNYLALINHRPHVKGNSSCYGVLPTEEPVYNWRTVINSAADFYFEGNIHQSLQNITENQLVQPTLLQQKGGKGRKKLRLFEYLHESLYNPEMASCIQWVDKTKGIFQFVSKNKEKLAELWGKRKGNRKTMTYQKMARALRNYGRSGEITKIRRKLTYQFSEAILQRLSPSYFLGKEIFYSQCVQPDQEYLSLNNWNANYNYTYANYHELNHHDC
# Outline: as §1
# ELF4 = ELF4 (Homo sapiens, UniProt Q99607 1-663); settings: protein: recombinant; tags: N-terminal GST; dsDNA, one strand shown
# Chain of ELF4 (Q99607 whole entry): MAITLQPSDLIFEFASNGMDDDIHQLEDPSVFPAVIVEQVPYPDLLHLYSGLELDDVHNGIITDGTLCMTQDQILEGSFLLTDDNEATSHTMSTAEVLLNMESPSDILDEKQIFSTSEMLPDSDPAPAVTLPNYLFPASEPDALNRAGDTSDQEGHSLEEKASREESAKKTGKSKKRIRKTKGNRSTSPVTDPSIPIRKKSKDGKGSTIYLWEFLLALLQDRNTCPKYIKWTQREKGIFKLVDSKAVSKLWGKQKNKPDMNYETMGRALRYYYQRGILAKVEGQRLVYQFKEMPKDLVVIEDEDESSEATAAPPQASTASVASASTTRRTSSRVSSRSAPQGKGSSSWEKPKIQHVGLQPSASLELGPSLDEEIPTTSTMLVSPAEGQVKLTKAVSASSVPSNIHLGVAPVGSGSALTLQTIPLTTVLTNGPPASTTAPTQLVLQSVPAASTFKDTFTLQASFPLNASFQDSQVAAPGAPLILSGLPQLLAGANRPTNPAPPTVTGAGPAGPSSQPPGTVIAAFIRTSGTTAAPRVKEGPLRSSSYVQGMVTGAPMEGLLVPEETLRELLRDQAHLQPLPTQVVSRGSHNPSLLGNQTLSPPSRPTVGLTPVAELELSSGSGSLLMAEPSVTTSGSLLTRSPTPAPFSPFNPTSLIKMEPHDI
# Outline: as §1
# ELK4 = target: T9, ELK4 (Homo sapiens, UniProt P28324-2 1-405); settings: protein: recombinant; tags: N-terminal GST; dsDNA, one strand shown
# T9 sequence: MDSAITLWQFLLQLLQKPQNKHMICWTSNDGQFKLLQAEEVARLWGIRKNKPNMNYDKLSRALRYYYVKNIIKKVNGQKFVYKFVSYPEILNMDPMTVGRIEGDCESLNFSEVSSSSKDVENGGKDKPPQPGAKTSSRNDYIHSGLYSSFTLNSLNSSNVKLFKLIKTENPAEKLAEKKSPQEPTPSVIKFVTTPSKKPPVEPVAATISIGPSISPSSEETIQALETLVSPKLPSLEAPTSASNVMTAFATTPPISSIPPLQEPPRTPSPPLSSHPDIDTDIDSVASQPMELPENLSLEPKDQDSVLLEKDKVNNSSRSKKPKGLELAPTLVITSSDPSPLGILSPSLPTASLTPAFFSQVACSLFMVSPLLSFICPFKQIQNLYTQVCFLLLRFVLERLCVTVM
# Outline: as §1
# ETV2 = target: T10, ETV2 (Homo sapiens, UniProt O00321 1-342); settings: protein: recombinant; tags: N-terminal GST; dsDNA, one strand shown
# T10 sequence: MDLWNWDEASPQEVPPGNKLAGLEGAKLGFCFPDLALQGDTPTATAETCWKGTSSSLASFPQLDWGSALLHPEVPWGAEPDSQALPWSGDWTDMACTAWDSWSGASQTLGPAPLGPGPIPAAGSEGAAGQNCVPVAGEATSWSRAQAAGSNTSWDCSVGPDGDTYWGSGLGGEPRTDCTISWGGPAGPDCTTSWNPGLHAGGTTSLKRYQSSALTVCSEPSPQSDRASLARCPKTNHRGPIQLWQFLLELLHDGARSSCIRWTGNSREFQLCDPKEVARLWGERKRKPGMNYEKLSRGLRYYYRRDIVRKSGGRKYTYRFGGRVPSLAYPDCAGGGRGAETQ
# Outline: as §1
# ELF3 = target: T11, ELF3 (Homo sapiens, UniProt P78545 1-371); settings: protein: recombinant; tags: N-terminal GST; dsDNA, one strand shown
# T11 sequence: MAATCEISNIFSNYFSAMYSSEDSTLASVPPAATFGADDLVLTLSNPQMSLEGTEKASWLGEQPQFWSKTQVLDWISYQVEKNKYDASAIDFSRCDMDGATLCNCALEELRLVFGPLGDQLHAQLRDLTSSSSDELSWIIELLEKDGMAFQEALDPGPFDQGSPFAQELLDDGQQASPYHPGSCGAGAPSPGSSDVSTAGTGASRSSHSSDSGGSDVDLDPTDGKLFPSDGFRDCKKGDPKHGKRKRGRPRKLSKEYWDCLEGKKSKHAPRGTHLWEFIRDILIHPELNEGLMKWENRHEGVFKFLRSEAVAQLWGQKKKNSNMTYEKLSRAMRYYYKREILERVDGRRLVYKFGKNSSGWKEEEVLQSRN
# Outline: as §1
# CRX = CRX (Homo sapiens, UniProt O43186 1-299); settings: protein: recombinant; tags: N-terminal GST; dsDNA, one strand shown
# Chain of CRX (O43186 whole entry): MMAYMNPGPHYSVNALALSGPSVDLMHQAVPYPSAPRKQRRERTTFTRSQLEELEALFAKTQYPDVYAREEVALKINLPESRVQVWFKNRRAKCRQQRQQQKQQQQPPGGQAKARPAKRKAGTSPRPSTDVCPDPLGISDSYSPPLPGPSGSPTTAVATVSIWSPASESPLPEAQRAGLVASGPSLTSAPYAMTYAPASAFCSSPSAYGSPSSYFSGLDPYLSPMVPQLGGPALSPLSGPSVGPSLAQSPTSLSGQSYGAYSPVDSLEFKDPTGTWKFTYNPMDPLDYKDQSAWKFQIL
# Outline: as §1
# ETV1 = ETV1 (Homo sapiens, UniProt P50549 1-477); settings: protein: recombinant; tags: N-terminal GST; dsDNA, one strand shown
# Chain of ETV1 (P50549 whole entry): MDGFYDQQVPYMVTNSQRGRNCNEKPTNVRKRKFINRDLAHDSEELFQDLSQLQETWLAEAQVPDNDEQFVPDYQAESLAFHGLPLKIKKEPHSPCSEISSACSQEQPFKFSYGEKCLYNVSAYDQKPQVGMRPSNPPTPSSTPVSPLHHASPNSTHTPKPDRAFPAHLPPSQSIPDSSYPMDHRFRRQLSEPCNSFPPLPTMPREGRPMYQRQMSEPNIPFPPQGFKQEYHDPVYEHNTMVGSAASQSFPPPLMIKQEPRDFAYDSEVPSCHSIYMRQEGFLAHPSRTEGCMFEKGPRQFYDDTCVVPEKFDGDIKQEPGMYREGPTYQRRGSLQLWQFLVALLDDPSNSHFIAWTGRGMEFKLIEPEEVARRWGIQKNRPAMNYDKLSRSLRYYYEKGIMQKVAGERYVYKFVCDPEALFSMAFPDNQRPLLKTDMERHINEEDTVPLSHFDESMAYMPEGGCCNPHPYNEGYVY
# Outline: as §1
sequence,measurement,setting,value
AATCGC,binding signal,FLI1,"1.12 fold enrichment (6-mer frequency, TF over GST control)"
same,binding signal,ELK1,"1.09 fold enrichment (6-mer frequency, TF over GST control)"
same,binding signal,GABPA,"1.14 fold enrichment (6-mer frequency, TF over GST control)"
same,binding signal,ERG,"1.07 fold enrichment (6-mer frequency, TF over GST control)"
same,binding signal,ELF1,"1.13 fold enrichment (6-mer frequency, TF over GST control)"
same,binding signal,EHF,"1.16 fold enrichment (6-mer frequency, TF over GST control)"
same,binding signal,SPI1,"1.05 fold enrichment (6-mer frequency, TF over GST control)"
same,binding signal,SPIB,"1.08 fold enrichment (6-mer frequency, TF over GST control)"
same,binding signal,ELK3,"1.16 fold enrichment (6-mer frequency, TF over GST control)"
same,binding signal,FEV,"1.08 fold enrichment (6-mer frequency, TF over GST control)"
same,binding signal,ETV5,"1.03 fold enrichment (6-mer frequency, TF over GST control)"
same,binding signal,HSF1,"1.3 fold enrichment (6-mer frequency, TF over GST control)"
same,binding signal,SPIC,"1.08 fold enrichment (6-mer frequency, TF over GST control)"
same,binding signal,ELF4,"1.14 fold enrichment (6-mer frequency, TF over GST control)"
same,binding signal,ELK4,"1.08 fold enrichment (6-mer frequency, TF over GST control)"
same,binding signal,ETV2,"1.04 fold enrichment (6-mer frequency, TF over GST control)"
same,binding signal,ELF3,"1.08 fold enrichment (6-mer frequency, TF over GST control)"
same,binding signal,CRX,"1.62 fold enrichment (6-mer frequency, TF over GST control)"
same,binding signal,ETV1,"1.15 fold enrichment (6-mer frequency, TF over GST control)"
